Rab9 promoter act – activators of Rab9 promoter. 2.8% of 320,000 active. AID 485297. Huh7 Rab9 promoter-luciferase reporter, luminescence, 24 h. Potency, µM (doses to about 9.22 µM), for the others: at the highest dose activation, negative = inhibition, actives largely listed as activators; also: % of control where 0% means no effect; nearly all actives have a fitted effect of over 60% in size
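Using Huh7 cells stably transfected with Rab9 promoter–luciferase, compounds were incubated 24 h at 37 °C, 5% CO2; luciferase luminescence was read 10 min after reagent addition.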
ELG1 DNA repair – ELG1-dependent DNA repair inhibition. HEK293T ELG1-luciferase reporter, luminescence, 16 h; DNA damage induced by 5-fluorouridine. Potency, µM (top dose mostly 46.1 µM), without a hit: at the highest dose activity change, negative = inhibition, most hits filed as inhibitors. 2.3% of 330,000 active. AID 504467; also: % is scaled to controls: 0 for no effect and ±100 for the full control effect; nearly all actives have a fitted effect of over 55% in size
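Reporter activity after DNA damage by 5-fluorouridine is monitored. Compound-treated cells incubate 16 hr at 37 °C, then ONE-Glo is added for 30 min before luminescence reading.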
NPC1 promoter act – NPC1 promoter activation. Huh7 NPC1 promoter luciferase reporter, 24 h. 2.4% of 320,000 active. Potency, µM (doses to about 9.22 µM), without a hit: top-dose activation, actives largely listed as activators. AID 485313; also: % of control where 0% means no effect; nearly all actives have a fitted effect of over 60% in size
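Compounds in DMSO were transferred onto Huh7 NPC1-luciferase reporter cells pre-incubated 2 h; after 24 h at 37 °C, Amplite reagent was dispensed and luminescence recorded 10 min later.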
SMN2 splice enh – increases expression of the SMN2 splice variant. AID 1458. 2.8% of 210,000 active. Potency, µM (series often up to 46.1 µM), for inactives: at the top dose activity change, positive = activation, hits mostly activators. HEK293 SMN2-luciferase splicing reporter, luminescence, 30-36 h; also: % of control where 0% means no effect; nearly all actives have a fitted effect of over 55% in size
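HEK293 cells carry an SMN2 minigene-luciferase reporter in which exon 7 inclusion puts luciferase in frame. Cells were seeded at 2000 cells/well, attached for 10-12 hours, then exposed to compounds for 30-36 hours at 37C before ONE-Glo luminescence.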
FLuc modulator – inhibits or activates purified firefly luciferase, miR-21 counter-screen; Potency, µM (titrated, usually from 57.5 µM), inactives show at the top dose activity change, negative = inhibition, actives largely listed as inhibitors; AID 588342; purified FLuc, Km substrates, luminescence inhibition; P08659; 6.9% of 360,000 active;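 also: plate controls were vehicle for no effect and reference inhibitor for full effect; nearly all actives have a fitted effect of over 55% in size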
Target sequence (P08659 whole entry, looked up): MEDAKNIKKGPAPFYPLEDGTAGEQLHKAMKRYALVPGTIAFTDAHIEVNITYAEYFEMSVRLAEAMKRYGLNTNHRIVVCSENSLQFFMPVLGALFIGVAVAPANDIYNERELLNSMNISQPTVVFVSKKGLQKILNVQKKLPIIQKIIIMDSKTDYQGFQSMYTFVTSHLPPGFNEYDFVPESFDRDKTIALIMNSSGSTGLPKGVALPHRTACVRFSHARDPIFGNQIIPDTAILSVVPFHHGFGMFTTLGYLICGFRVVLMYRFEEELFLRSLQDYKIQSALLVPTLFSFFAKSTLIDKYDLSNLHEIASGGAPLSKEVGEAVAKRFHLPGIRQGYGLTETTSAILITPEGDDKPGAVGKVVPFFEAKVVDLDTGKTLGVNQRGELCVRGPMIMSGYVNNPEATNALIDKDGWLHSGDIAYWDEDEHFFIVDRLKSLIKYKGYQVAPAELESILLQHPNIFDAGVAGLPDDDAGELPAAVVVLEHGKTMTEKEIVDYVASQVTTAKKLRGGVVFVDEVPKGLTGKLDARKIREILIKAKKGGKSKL
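Biochemical qHTS of compounds, final roughly 60 µM downward over six points, against 10 nM purified firefly luciferase using Km concentrations of substrates (10 uM D-luciferin, 10 uM ATP) in Tris acetate pH 7.5 buffer; luminescence output.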
ELG1 genotoxic – genotoxicity induction in ELG1-luciferase HEK293T cells; HEK293T ELG1-luciferase reporter, luminescence, 16 h; Potency, µM (doses to about 46 µM), inactives show at the top dose activity change, positive = activation, usual class: activators; 1.3% of 330,000 active; AID 504466; also: % of control where 0% means no effect; nearly all actives have a fitted effect of over 60% in size
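Screening used a luciferase reporter fused to human ELG1 in HEK293T cells. Luminescence was read on a CCD plate imager after 16 hr exposure and 30 min ONE-Glo incubation.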
* = called active by the depositor. Only some compounds are listed: those with a hit (about 9.3% of all), similar ones and a draw of the others. Calls follow the shape of the dose curve; as a rule, active = well fitted curve in the direction sought with a large enough effect; inconclusive = small, poorly fitted or top-dose-only effect, or another doubt; inactive = no such curve, though single readings can be large; an effect the other way counts as inactive or inconclusive. Potency is read from the fitted curve at half-maximal effect.

Screening CN(CC(=O)Nc1ccccc1Br)c1ncnc2sccc12 returned Rab9 promoter act 0.2%, ELG1 DNA repair 11.6µM*, NPC1 promoter act -2.8%, FLuc modulator -2.9% and ELG1 genotoxic -5.6%.
For CCN(C(=O)CSc1nc(C)nc2sc(C)c(C)c12)C1CCS(=O)(=O)C1 (stereo unspecified) the results were Rab9 promoter act -11.4%, ELG1 DNA repair -7.1%, NPC1 promoter act -7.2%, FLuc modulator 1.7% and ELG1 genotoxic -1.1%.
Cn1c(C(=O)N2CCN(c3ncccn3)CC2)cc2c(=O)n(C)c3ccccc3c21 was read as Rab9 promoter act 6.3%, ELG1 DNA repair 9.2µM*, NPC1 promoter act 0.7%, SMN2 splice enh -3.2%, FLuc modulator -2.8% and ELG1 genotoxic -1.9%.
For Cc1ccc(CSc2nnc(-c3cccs3)n2C)cc1 the results were Rab9 promoter act 9.6%, ELG1 DNA repair inconclusive, NPC1 promoter act 10.3%, SMN2 splice enh 4.3%, FLuc modulator -13.9% and ELG1 genotoxic 7.2%.
For O=C1C(=C(O)c2ccccc2)C(=O)c2ccccc21 the results were Rab9 promoter act -4.3%, ELG1 DNA repair inconclusive, NPC1 promoter act 5.7%, SMN2 splice enh -5.6%, FLuc modulator inconclusive and ELG1 genotoxic -0.1%.
`O=C(Nn1cnc2ccccc2c1=O)c1cccc(Cl)c1` gave Rab9 promoter act -1.4%, ELG1 DNA repair inconclusive, NPC1 promoter act -4.3%, SMN2 splice enh 13.2%, FLuc modulator inconclusive and ELG1 genotoxic 0.0%.
CC(=O)c1cccc(NC(=O)c2oc(C)nc2C)c1 was read as Rab9 promoter act 26.7%, ELG1 DNA repair 13.4%, NPC1 promoter act -4.6%, FLuc modulator -1.0% and ELG1 genotoxic 2.4%.
CC(C)(C)c1ccc(-c2ncccc2O)cc1 was read as Rab9 promoter act 18.0%, ELG1 DNA repair inconclusive, NPC1 promoter act 21.7%, FLuc modulator 13.5µM* and ELG1 genotoxic 9.8%.
`C/C(=C\C(=O)c1ccc(C)cc1)Nc1cccc(O)c1` gave Rab9 promoter act 0.631µM*, ELG1 DNA repair inconclusive, NPC1 promoter act 2.82µM*, SMN2 splice enh inconclusive, FLuc modulator 0.849µM* and ELG1 genotoxic inconclusive.
Screening CC(C)CC(=O)Nc1cccc(C(=O)Nc2ccccc2C(=O)O)c1 returned Rab9 promoter act -3.2%, ELG1 DNA repair -17.2%, NPC1 promoter act -1.5%, SMN2 splice enh 14.1%, FLuc modulator 15.1µM* and ELG1 genotoxic -1.5%.
For CC(=O)Oc1ccc(C(=O)Nc2ccccc2C(=O)Nc2cccc(C(=O)O)c2)cc1 the results were Rab9 promoter act 0.8%, ELG1 DNA repair inconclusive, NPC1 promoter act 0.4%, FLuc modulator 4.26µM* and ELG1 genotoxic 11.7%.
Cc1cc(=O)oc2cc(NC(=O)c3ccccc3Cl)ccc12 was read as Rab9 promoter act 3.55µM*, ELG1 DNA repair inconclusive, NPC1 promoter act 3.16µM*, FLuc modulator 10.7µM* and ELG1 genotoxic 14.6µM*.
Screening O=C(COc1ccc2ccc(=O)oc2c1)NCCCN1CCCC1=O returned Rab9 promoter act 7.8%, ELG1 DNA repair 6.5%, NPC1 promoter act -5.7%, FLuc modulator -0.3% and ELG1 genotoxic 3.2%.
Screening COc1ccc(SCCc2nnc(-c3ccccc3)o2)cc1 returned Rab9 promoter act 2.4%, ELG1 DNA repair 5.9%, NPC1 promoter act -3.6%, FLuc modulator 3.7% and ELG1 genotoxic -0.7%.
For COc1cccc(N=Cc2c(O)c3ccccc3oc2=O)c1 the results were Rab9 promoter act 6.1%, ELG1 DNA repair -5.7%, NPC1 promoter act 0.2%, FLuc modulator 1.9µM* and ELG1 genotoxic -0.2%.

Bioassay records: PubChem, National Center for Advancing Translational Sciences (NCATS)
